Data published in PubChem BioAssay (Tox21).
Where “and” joins values, the source holds several entries; their conditions need not be identical. Equal values may be shown once. More than one record can exist for a structure, and the calls need not agree. Calls of active or inactive are those of the source. Entries that show only a call come without a potency. Calls follow the shape of the full dose curve.

Target: Acetylcholinesterase (Homo sapiens) (UniProt P22303)
Assay: Acetylcholinesterase (AChE) small molecule antagonists: enzyme-based qHTS assay (AID 1347397); also: nearly all actives have a fitted effect of over 55% in size
Settings: Potency: AChE enzyme activity inhibition; series mostly up to 115 µM
Description: National Center for Advancing Translational Sciences [NCATS]
Division of Preclinical Innovation [DPI]
U.S. Environmental Protection Agency [EPA]
National Institutes of Environmental Health Sciences [NIEHS]
National Toxicology Program [NTP]
U.S. Food and Drug Administration [FDA]
Acetylcholinesterase (AChE) is the primary cholinesterase in the body that hydrolyzes a key neurotransmitter, acetylcholine. Inhibition of AChE activity can lead to neurotoxicity. The known inhibitors include organophosphorous pesticides (OP), chemical warfare agents, drugs, and various phytochemicals.
An enzyme-based assay with the recombinant human AChE and Amplite Colormetric acetylcholinesterase assay kit (AAT Bioquest, Sunnyvale, CA) was used to evaluate the chemicals in the Tox21 10K library that inhibit AChE activity. The assay uses 5, 5-dithiobis-(2-nitrobenzoic acid) (DTNB) to quantify the thiocholine produced from the hydrolysis of acetylthiocholine by AChE.
Tox21 Assay Protocol Summary:
For the enzyme-based AChE assay, recombinant human AChE (50 mU/mL) in 4 uL/well was dispensed into black, clear-bottom 1536-well plates using a Multidrop Combi dispenser (Thermo Scientific, MA). Then, 23 nL of compound or DMSO (vehicle control) was transferred into the assay plates by a Pintool Station (Wako Automation, CA). The plates were incubated for 30 min at room temperature, followed by the addition of 4 uL of colorimetric detection cocktail solution (DTNB, acetylthiocholine) into each well using a Flying Reagent Dispenser (Beckman Coulter, CA) and then 10 min incubation at room temperature.
Potency is read from the fitted curve at half-maximal effect.

Chain of Acetylcholinesterase (Homo sapiens) (P22303 whole entry, looked up): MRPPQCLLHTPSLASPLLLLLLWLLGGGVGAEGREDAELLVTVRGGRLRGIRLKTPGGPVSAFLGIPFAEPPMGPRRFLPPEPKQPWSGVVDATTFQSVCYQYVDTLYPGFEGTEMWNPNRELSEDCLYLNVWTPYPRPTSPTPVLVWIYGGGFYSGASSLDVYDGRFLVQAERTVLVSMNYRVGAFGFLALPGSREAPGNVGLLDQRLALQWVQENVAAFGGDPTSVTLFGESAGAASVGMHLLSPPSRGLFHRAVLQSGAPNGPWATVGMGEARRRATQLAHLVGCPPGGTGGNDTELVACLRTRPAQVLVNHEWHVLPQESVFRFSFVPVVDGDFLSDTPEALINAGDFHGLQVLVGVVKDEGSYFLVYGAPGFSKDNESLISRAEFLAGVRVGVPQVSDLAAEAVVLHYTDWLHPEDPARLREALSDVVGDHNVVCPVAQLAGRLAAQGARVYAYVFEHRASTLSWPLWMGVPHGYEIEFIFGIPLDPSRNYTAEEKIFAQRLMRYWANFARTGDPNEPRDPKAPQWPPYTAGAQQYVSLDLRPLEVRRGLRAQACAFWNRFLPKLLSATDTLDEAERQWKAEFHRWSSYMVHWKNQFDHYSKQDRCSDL

| Compound | Potency |
| --- | --- |
| CCCC[N+]1(C)CCCCC1 | inactive |
| CCOP(=S)(OCC)Oc1ccc2c(C)c(Cl)c(=O)oc2c1 | 40.4 µM (active) and 71 µM (active) and inactive |
| O=C(O)C(Cl)Cl | inactive |
| O=C(O)C(Cl)(Cl)Cl | inactive |
| CC(=O)[O][Hg][c]1ccccc1 | inactive |
| OCCOc1ccccc1 | inactive |
| Oc1ccccc1-c1ccccc1 | inactive |
| O=c1[nH]c(=O)n(Cl)c(=O)n1Cl | inactive |
| CCCn1cc[n+](C)c1 | inactive |
| Cc1cc(-c2ccc(N)c(C)c2)ccc1N | inactive |
| CC[N+]1(C)CCCC1 | inactive |
| O=c1nc(O)n(Cl)c(=O)n1Cl | inactive |
| CCC[N+]1(C)CCCCC1 | inactive |
| O=C(O)CCl | inactive |
| C1CCC(NC2CCCCC2)CC1 | inactive |
| Nc1ccc(-c2ccc(N)c(Cl)c2)cc1Cl | inactive |
| CNC | inactive |
| C[C@]12CCC(=O)C=C1CC[C@@H]1[C@@H]2CC[C@]2(C)C(=O)CC[C@@H]12 | inactive |
| CCCCCCCCCCCCCC[P+](CCCCCC)(CCCCCC)CCCCCC | 20.1 µM (active) and 25.4 µM (active) and inactive |

| Compound | Potency |
| --- | --- |
| CCCCCCCCCCCCOS(=O)(=O)O | inactive |
| COCC(=O)N(c1c(C)cccc1C)C(C)C(=O)OC (configuration not stated) | inactive |
| C[N+](C)(C)Cc1ccccc1 | inactive |
| CC(Cl)(Cl)C(=O)O | inactive |
| CCC(=O)C(CC(C)N(C)C)(c1ccccc1)c1ccccc1 (configuration not stated) | inactive |
| O=P1(N(CCCl)CCCl)NCCCO1 (configuration not stated) | inactive |
| Cc1cc(Cl)ccc1OCC(=O)O | inactive |
| O=[N+]([O-])c1ccccc1O | inactive |
| C=CCOC(Cn1ccnc1)c1ccc(Cl)cc1Cl (configuration not stated) | inactive |
| COP(=O)(OC)OC=C(Cl)Cl | inactive |
| CCCCCCCCCCCC(=O)O | inactive |
| Nc1ccc(Cl)cc1 | inactive |
| CCNc1nc(Cl)nc(NCC)n1 | inactive |
| Nc1ccc(-c2ccc(N)cc2)cc1 | inactive |
| CC[n+]1ccccc1 | inactive |
| O=C(O)COc1ccc(Cl)cc1Cl | inactive |
| O=C(O)c1nc(Cl)ccc1Cl | inactive |
| CCn1cc[n+](C)c1C | inactive |
